This is an account of results in PubChem BioAssay (NCI).

This is part of a sample that, as a whole, favours compounds with a hit. Of some 83,000 tested, about 20% had one in any assay.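 Note: values are percent growth. 100 is the growth of untreated cells, values between 100 and 0 indicate rising inhibition; between -100 and 0 indicates cell death.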 Unmarked numbers belong to inactive results. Activity calls are given as the source filed them. Rule for the calls: active = growth percent below 10; inactive = the rest.

This experiment concerns CCRF-CEM leukemia. Put plainly: NCI-60 one-dose screen, 48 h (100 = growth as untreated, 0 = no growth, -100 = all killed). The settings on record: 10 µM unless noted.
With `O=C(O)C(O)C(O)C(=O)O.[NH-]C1CCCCC1[NH-].[Pt+2]` (centres undefined), the growth was 112%.

Regarding `Cc1ccc(Nc2c(C(N)=O)cnc3ccc(-c4csc(N)n4)cc23)cc1`, the growth is 104%.

Regarding `Cl/C(=N\Nc1ccccc1)c1ccccc1`, the growth was 89.4%.

Regarding `COc1cc(-c2c3sc(=O)[nH]c3nc3c2c(=O)[nH]n3C(C)C)cc2c1OCO2`, the growth is 125%.

Take `CC(C)(C)n1cc(-c2ccnc(NCCNS(=O)(=O)c3ccccc3)c2)c(-c2cccc(O)c2)n1`: the growth was 46.5%.

In the case of `COC(=O)C12C3C(=O)N(c4ccc(OC)cc4)C(=O)C3C(c3cn(-c4ccccc4)nc3C)N1[C@H](c1cn(-c3ccccc3)nc1C)[C@@H]1C(=O)N(c3ccc(OC)cc3)C(=O)[C@@H]12` (some centres undefined), the growth is 104%.

For the molecule `CC/C(Cc1ccccc1)=C(/c1ccc(O)cc1)c1ccc(OCCN2CCCC2)cc1`, the growth is -33.3% (active).

For `O=C(NC(Cc1ccccc1)C(=O)CCl)OCc1ccccc1` (centres undefined), the growth was -4.62% (active).

Take `CCCCCC(=O)N(CCCC)CCCC`: the growth is 99.1%.

Turning to `COc1cccc(/C=C2/C(=O)N(Cc3ccco3)SC2=S)c1OC`, the growth is 68.3%.

Turning to `COc1ccc(-c2cc(/C=C3\C(=O)Nc4ccc(Cl)cc43)[nH]n2)cc1`, the growth was 35.5%.

In the case of `CCOC(=O)C(C#N)C1CCCCC1` (centres undefined), the growth is 87.2%.

For the molecule `CC(C)[C@H]1COC(=O)N1[C@@H]1C(=O)N([C@@H](CCC(=O)N2CCN(C3CCCC3)CC2)C(=O)N[C@@H]2CCCc3ccccc32)[C@@H]1/C=C/c1cccc(Br)c1`, the growth is 32.8%.

In the case of `Nc1ccc(N2CCOCC2)cc1`, the growth was 124%.

Take `COc1cccc(/C=C\C(=O)c2ccccc2)c1`: the growth was 25.2%.

`NS(=O)(=O)c1ccc(-n2ncc3c(=O)[nH]c(CN4CCN(c5cc6c(cc5F)c(=O)c(C(=O)O)cn6C5CC5)CC4)nc32)cc1`: the growth is 93.4%.

For `COc1cc(C2CC(=O)Nc3c2c(C)nn3-c2nc3ccccc3[nH]2)cc(OC)c1OC` (centres undefined), the growth was 32%.

For the molecule `CN1CCCCC1CCN1c2ccccc2Sc2ccc(Br)cc21` (centres undefined), the growth was 32.6%.

For `Cc1ccc(C2CC3c4ccccc4C2C2CCCCN32)cc1` (centres undefined), the growth was 92.2%.

Regarding `CCOC(=O)CC(C)=N`, the growth was 118%.

As for `N=S(=O)(NC(=O)c1ccc(Cl)cc1Cl)c1ccc(Br)s1` (centres undefined), the growth was 87.2%.

Take `COc1ccc(CN(c2ccc(C)cc2)C2OC(=O)c3ccccc32)cc1OC` (centres undefined): the growth is 91.3%.

On to `c1c2c(cc3c1OCO3)Cc1cc3c(cc1Cc1cc4c(cc1C2)OCO4)OCO3`, for which the growth was 112%.

On to `CCCCCCCCCCCCS(=O)CC(C)O` (centres undefined), for which the growth is 101%.

`CC1(C)CC(C(=O)OCCCCCCCCCCC[P+](c2ccccc2)(c2ccccc2)c2ccccc2)C(C)(C)N1O` (centres undefined): the growth is -32.8% (active).

Turning to `COc1ccc(/C(=C/c2ccc3ccccc3c2)c2nn[nH]n2)cc1OC`, the growth was 19.7%.

Regarding `Cc1cccc(NC(=O)c2sc3nc4c(cc3c2N)C(=O)CCC4)c1`, the growth was 25.4%.

Consider `O=[N+]([O-])c1cccc(C2CC(c3ccccc3)=Nc3ccccc3S2)c1` (centres undefined), for which the growth is 22.6%.

On to `CCOC(=O)/C=C/c1ccc(C(=O)OCC)[nH]1`, for which the growth was 82.8%.

Consider `CS(CCCCN=C=S)=NC(=O)c1c(F)c(F)c(F)c(F)c1F` (centres undefined), for which the growth is 36.8%.

On to `COC1C/C(=N\O)C2OC(c3ccccc3)OCC2O1` (centres undefined), for which the growth was 96.1%.

As to `Cc1cc(Nc2nc(N3CCN(C)CC3)nc3ccccc23)n[nH]1`, the growth is 65.3%.

In the case of `O=C1Nc2ccccc2/C1=C/C(=N/c1nnc(-c2ccccc2)s1)c1ccccc1`, the growth was -45% (active).

On to `COc1ccc(N(Cc2cc(OC)c(OC)c(OC)c2)C2OC(=O)c3ccccc32)cc1` (centres undefined), for which the growth is 9.62% (active).

With `Cc1csc2ccc(Cl)cc12`, the growth is 108%.

`O=C1Nc2ccccc2/C1=C/C(=N/c1nnc(-c2ccc(Cl)cc2)s1)c1ccccc1`: the growth was -42.7% (active).

As to `CC(=O)OCC1OC(OC2=C(CC=C(Cl)Cl)C(=O)c3ccccc3C2=O)C(OC(C)=O)C(OC(C)=O)C1OC(C)=O` (centres undefined), the growth was -19.3% (active).

`O=C(/C=C/c1ccc(B(O)O)cc1)/C=C/c1ccc(B(O)O)cc1`: the growth is 25%.

For `Cc1cc2cc3cc(C)c(N(C)C)cc3[n+](C)c2cc1N(C)C`, the growth was 13%.
